Results filed as inconclusive are left out. Entries that show only a call come without a potency. Calls of active or inactive are those of the source. Calls come from the whole dose curve; as a rule, active = well fitted inhibition curve with a large enough effect; inconclusive = small, poorly fitted or top-dose-only effect; inactive = flat fitted curve, though single readings scatter.
molecular target: Dual specificity protein kinase CLK4 (Homo sapiens) (UniProt Q9HAZ1); experiment: qHTS Assay for Inhibitors of CDC-like Kinase 4 (ADP-Glo Assay) (AID 1771); settings: recombinant CLK4, ADP-Glo luminescence; series mostly up to 80 µM; note: nearly all actives have a fitted effect of over 70% in size
Summary of the method: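 ADP production was read by ADP-Glo luminescence after residual ATP depletion, following 1 h room-temperature reaction of 25 nM Clk4, 1 uM ATP and 100 uM RS peptide with MgCl2, EGTA, DTT and Triton X-100.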
Potency is the fitted concentration of half-maximal effect.

Sequence of Dual specificity protein kinase CLK4 (Homo sapiens) (Q9HAZ1 whole entry, looked up): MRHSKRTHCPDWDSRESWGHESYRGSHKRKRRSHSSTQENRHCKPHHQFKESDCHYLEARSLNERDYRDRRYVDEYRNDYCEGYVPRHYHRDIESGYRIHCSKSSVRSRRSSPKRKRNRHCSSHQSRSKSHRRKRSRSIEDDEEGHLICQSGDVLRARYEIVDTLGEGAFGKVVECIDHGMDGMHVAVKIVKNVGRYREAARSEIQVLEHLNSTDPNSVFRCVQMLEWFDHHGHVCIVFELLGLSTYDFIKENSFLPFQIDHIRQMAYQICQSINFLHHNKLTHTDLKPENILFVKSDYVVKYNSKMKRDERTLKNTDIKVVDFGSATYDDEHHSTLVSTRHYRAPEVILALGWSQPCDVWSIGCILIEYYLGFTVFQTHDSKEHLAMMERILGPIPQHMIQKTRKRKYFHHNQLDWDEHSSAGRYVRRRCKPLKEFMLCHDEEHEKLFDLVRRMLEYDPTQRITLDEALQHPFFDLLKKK

SMILES	Potency
Clc1ccccc1-c1nc(-n2ccnc2)c2ccccc2n1	2.24 µM (active)
COc1ccccc1CNc1ncncc1-c1ccccc1C(F)(F)F	inactive
c1ccc(Nc2nc(-c3cccnc3)nc3ccccc23)cc1	3.55 µM (active)
c1ccc(CNc2nc(-c3cccnc3)nc3ccccc23)cc1	11.2 µM (active)
CN(C)c1ncc2nc(CCc3ccccc3)c(=O)n(CCc3ccccc3)c2n1	inactive
COc1ccc(-n2c(=O)c(-c3cccs3)nc3cnc(N4CCN(C)CC4)nc32)cc1	inactive
CCNc1ncc2ncc(=O)n(Cc3cccc(OC)c3)c2n1	3.16 µM (active)
CCNc1ncc2nc(CCc3ccccc3)c(=O)n(Cc3cccc(OC)c3)c2n1	inactive
Cn1c(=O)c(-c2ccccc2)nc2cnc(N3CCOCC3)nc21	inactive
Cn1c(=O)c(-c2ccc(Cl)cc2)nc2cncnc21	inactive
COc1cccc(Cn2c(=O)c(CCc3ccccc3)nc3cnc(N(C)C)nc32)c1	inactive
c1ccc2c(NCCN3CCOCC3)nc(-c3ccoc3)nc2c1	inactive
Cc1nc2cnc(N3CCN(C)CC3)nc2n(CCc2ccccc2)c1=O	inactive
CN(C)c1ncc2nc(CCc3ccccc3)c(=O)n(CCC#N)c2n1	inactive

— PubChem BioAssay (NCATS)
